Active and inactive are the calls of the source.
Legend:
Albumin (Bos taurus) = Albumin (Bos taurus) (UniProt P02769); assay: compounds binding labelled BSA control protein – biochemical, small-molecule microarray, Alexa647 label, 635/667 nm fluorescence, artefact control for SMM control protein annotation, profiling panel (AID 1118); details: BSA-A647 binding, fluorescence 635 nm, higher = more signal;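 note: score merges 667 nm emission intensity and signal-to-noise per printed compound spot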
[1] = probe aXIP binding to arrayed compounds – biochemical, NeuroSMM set, 635/667 nm fluorescence, primary screen (AID 1119); details: small-molecule microarray, higher = more signal, called active from +8 up or from −8 down;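 note: probe is the protein aXip251-270 applied at 1 µg/mL to compound-printed slides; binding of probe to printed compounds measured as 667 nm fluorescence plus signal to noise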
[2] = probe aNOTCH3 binding on compound microarray – biochemical, small-molecule microarray, 635/667 nm fluorescence, primary screen (AID 1120); details: higher = more signal;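 note: probe is a biotin-tagged antibody raised against NOTCH3 rather than NOTCH3 protein; score merges spot fluorescence near 667 nm with spot signal to noise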
[3] = probe aNOTCH2 binding on compound microarray – biochemical, small-molecule microarray, 635/667 nm fluorescence, primary screen (AID 1121); details: higher = more signal;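 note: score merges feature fluorescence read at 667 nm with its signal to noise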
[4] = molecular target: Carbonic anhydrase 2 (Homo sapiens) (UniProt P00918); assay: compounds binding carbonic anhydrase 2 – biochemical, small-molecule microarray, Alexa647-labelled CAII, profiling panel (AID 1122); details: CAII-A647 binding fluorescence, higher = more signal
[5] = COS7 lysate on small-molecule microarray, probe aHis, 635 nm (AID 1123); details: COS7 cell lysate, fluorescence, higher = more signal;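 note: z-score combines 667nm fluorescence intensity with signal-to-noise per printed compound spot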
[6] = probe aLAP1 signal on lysate-treated microarray – cell lysate, small-molecule microarray, COS7 lysate, primary screen (AID 1124); details: probe aLAP1, fluorescence, higher = more signal;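 note: lysate comes from COS7 cells expressing LAP1 and is applied at 0.3 µg/mL; score merges spot fluorescence near 667 nm with signal-to-noise over triplicate slides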
Sam68 (KHDRBS1) = assay: compounds binding KHDRBS1 protein – biochemical, small-molecule microarray, 635 nm fluorescence, primary screen (AID 1125); details: higher = more signal;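 note: score merges 667 nm channel intensity with signal to noise over triplicate slides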
[7] = system: Chordin-like protein 2 (CHRDL2); assay: compounds binding chordin-like 2 – biochemical, small-molecule microarray, 635 nm fluorescence, primary screen (AID 1126); details: fluorescence 635 nm, higher = more signal;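 note: printed compound slides probed with Chrdl2 protein at 4 µg/mL for 1 h at 4 C; score merges 667 nm emission intensity with signal to noise over three replicate slides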
[8] = molecular target: Concanavalin-A (Canavalia ensiformis) (UniProt P02866); assay: compounds binding concanavalin A lectin – biochemical, small-molecule microarray, Alexa647 label, 635 nm, artefact control for SMM control protein annotation, primary screen (AID 1127); details: ConA-A647 binding fluorescence, higher = more signal;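 note: z combines 667 nm emission intensity with signal-to-noise across three replicate slides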
[9] = compounds binding Alexa647 anti-His antibody – biochemical, small-molecule microarray, 635 nm fluorescence, artefact control for SMM control protein annotation, primary screen (AID 1128); details: higher = more signal;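 note: score merges feature fluorescence with signal-to-noise for each printed compound spot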
[10] = system: Human papillomavirus type 1a E7 protein (residues 1-88); assay: HPV1a E7 small-molecule binders, primary screen, biochemical, small-molecule microarray, residues 1-88, 635 nm (AID 1129); details: small-molecule microarray binding, fluorescence 635 nm; higher = more signal
[11] = molecular target: Focal adhesion kinase 1 (Homo sapiens) (UniProt Q05397); assay: PTK2 protein binding on printed compound slides – biochemical, small-molecule microarray, 635/667 nm fluorescence, BSA, DTT, primary screen (AID 1130); details: 635 nm fluorescence, higher = more signal;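 note: composite of spot emission at 667 nm and signal to noise over triplicate slides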
[12] = system: Fibrinogen (Alexa647-labelled); assay: Alexa647-fibrinogen binding to printed small molecules – biochemical, small-molecule microarray, 635/667 nm fluorescence, artefact control for SMM control-protein annotation, profiling panel (AID 1131); details: fibrinogen-A647 binding fluorescence, higher = more signal;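 note: z-score merges 667 nm fluorescence with per-spot signal-to-noise over triplicate slides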
[13] = molecular target: Follistatin (Homo sapiens) (UniProt P19883); assay: FST protein binding to printed compounds – biochemical, small-molecule microarray, 635/667 nm fluorescence, primary screen (AID 1132); details: 635 nm fluorescence, higher = more signal
[14] = molecular target: Fibroblast growth factor 2 (Homo sapiens) (UniProt P09038); assay: basic fibroblast growth factor binding to printed compounds – biochemical, small-molecule microarray, 635/667 nm fluorescence, primary screen (AID 1133); details: FGF2, fluorescence 635/667, higher = more signal
[15] = JC-1 mitochondrial potential readout, lung cancer cells – cell-based, A549, JC-1 fluorescence, basal, 24 h, 100 nL, profiling panel (AID 1138); details: higher = more signal;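 note: A549 lung adenocarcinoma cells under basal conditions with no added stimulus; test concentration not given here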
Lefty1 = Lefty1 protein binding to printed compounds – biochemical, small-molecule microarray, 635/667 nm fluorescence, primary screen (AID 1139); details: fluorescence 635/667, higher = more signal
[16] = system: wheat germ agglutinin (Triticum aestivum), Alexa647-labelled; assay: Alexa647-WGA lectin binding to printed small molecules – biochemical, small-molecule microarray, 635/667 nm fluorescence, artefact control for SMM control-protein annotation, profiling panel (AID 1140); details: WGA-A647 binding, 635 nm fluorescence, higher = more signal;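 note: score merges 667 nm feature emission with signal to noise over triplicate slides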
[17] = molecular target: Luciferin 4-monooxygenase (Photinus pyralis) (UniProt P08659); assay: inhibition of purified Photinus pyralis luciferase – biochemical, luminescence, purified enzyme, 2006 set, primary screen (AID 1141); details: purified firefly luciferase, SteadyGlo luminescence, 30 min; higher = more signal, called active from +8 up or from −8 down;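 note: cell-free assay with purified firefly luciferase at 100 ng per well in PBS; test concentration not given here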
Luciferin 4-monooxygenase (Photinus pyralis), sequence (P08659 whole entry, looked up): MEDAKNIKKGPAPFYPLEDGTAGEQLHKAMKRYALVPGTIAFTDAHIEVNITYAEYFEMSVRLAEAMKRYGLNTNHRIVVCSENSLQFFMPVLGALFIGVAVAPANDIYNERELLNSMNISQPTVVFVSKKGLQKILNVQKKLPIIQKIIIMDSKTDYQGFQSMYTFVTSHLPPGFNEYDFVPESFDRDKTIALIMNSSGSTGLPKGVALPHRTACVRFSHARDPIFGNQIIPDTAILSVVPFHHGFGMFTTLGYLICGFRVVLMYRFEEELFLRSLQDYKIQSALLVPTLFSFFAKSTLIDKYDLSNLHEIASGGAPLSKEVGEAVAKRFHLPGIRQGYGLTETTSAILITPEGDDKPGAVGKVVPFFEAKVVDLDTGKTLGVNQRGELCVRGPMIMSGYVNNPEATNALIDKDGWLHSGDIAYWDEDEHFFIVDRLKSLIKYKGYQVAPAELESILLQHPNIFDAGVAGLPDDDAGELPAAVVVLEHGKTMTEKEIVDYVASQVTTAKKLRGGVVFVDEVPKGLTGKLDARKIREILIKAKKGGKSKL

Fibroblast growth factor 2 (Homo sapiens), sequence (P09038 whole entry, looked up): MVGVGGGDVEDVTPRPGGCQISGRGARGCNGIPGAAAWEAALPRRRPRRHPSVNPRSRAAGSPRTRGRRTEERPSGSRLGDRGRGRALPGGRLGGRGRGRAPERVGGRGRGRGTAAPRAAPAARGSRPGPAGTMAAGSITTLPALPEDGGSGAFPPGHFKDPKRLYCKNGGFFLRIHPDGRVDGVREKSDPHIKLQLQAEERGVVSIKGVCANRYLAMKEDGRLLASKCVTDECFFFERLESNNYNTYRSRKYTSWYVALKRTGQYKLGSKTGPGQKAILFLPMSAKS
Concanavalin-A (Canavalia ensiformis), sequence (P02866 whole entry, looked up): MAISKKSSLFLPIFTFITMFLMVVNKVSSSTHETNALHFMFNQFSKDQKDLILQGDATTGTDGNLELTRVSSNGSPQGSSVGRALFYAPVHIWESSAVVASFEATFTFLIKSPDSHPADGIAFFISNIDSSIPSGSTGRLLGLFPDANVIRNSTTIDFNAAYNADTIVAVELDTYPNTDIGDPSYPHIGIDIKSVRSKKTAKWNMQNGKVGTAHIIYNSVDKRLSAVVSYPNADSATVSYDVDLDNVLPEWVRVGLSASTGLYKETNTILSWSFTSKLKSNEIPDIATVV
Follistatin (Homo sapiens), sequence (P19883 whole entry, looked up): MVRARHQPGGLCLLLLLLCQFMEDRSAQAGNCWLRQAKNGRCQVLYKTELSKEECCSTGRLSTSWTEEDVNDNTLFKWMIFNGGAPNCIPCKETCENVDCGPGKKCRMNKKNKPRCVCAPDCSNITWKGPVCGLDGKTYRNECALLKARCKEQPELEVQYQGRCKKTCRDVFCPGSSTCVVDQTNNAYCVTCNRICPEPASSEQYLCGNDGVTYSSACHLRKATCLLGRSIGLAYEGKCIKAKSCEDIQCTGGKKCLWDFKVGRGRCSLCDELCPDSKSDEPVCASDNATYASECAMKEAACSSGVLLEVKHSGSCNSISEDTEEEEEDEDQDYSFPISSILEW
Focal adhesion kinase 1 (Homo sapiens), sequence (Q05397 whole entry, looked up): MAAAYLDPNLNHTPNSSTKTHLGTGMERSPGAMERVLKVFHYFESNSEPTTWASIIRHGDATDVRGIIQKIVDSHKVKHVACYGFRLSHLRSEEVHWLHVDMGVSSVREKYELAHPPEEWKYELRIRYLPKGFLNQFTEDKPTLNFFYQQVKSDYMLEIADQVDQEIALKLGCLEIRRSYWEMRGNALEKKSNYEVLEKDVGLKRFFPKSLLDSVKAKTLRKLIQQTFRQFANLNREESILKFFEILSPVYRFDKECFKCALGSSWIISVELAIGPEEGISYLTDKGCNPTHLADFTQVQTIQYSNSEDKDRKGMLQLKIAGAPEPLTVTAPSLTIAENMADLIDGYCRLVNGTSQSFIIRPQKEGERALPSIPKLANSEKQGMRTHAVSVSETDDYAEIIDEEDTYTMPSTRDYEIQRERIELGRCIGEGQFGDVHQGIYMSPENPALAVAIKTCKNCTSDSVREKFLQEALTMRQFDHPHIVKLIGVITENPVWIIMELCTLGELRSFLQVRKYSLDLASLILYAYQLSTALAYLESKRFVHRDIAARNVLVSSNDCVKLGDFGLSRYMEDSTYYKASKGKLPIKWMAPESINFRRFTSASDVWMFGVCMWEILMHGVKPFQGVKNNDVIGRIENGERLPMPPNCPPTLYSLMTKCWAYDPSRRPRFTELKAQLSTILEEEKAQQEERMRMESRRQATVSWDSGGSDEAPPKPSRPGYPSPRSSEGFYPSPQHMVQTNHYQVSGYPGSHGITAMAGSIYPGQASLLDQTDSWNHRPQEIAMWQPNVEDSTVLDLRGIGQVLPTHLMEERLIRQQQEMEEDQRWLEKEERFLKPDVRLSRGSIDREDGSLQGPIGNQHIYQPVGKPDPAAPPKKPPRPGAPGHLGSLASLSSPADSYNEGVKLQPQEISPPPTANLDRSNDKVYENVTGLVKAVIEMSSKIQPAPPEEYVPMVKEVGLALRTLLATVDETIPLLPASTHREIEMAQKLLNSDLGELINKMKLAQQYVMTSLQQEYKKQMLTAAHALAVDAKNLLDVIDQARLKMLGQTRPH
Albumin (Bos taurus), sequence (P02769 whole entry, looked up): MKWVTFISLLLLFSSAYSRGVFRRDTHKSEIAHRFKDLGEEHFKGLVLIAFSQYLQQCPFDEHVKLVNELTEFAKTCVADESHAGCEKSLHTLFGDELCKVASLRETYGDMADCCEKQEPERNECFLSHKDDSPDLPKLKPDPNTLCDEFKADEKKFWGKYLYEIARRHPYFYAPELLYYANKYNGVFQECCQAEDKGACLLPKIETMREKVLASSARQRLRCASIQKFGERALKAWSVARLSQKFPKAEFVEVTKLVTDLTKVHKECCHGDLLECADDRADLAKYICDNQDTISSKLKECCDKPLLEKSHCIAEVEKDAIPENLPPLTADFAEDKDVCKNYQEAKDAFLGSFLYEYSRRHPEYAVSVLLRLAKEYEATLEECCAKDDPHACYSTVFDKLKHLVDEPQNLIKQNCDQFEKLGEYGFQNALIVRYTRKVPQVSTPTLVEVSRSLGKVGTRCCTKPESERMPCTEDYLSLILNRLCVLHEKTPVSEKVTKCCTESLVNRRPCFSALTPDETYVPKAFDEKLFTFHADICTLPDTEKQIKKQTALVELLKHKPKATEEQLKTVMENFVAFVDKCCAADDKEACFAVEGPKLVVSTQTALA

SMILES	composite z-score (Albumin (Bos taurus))	composite Z-score [1]	composite z-score [2]	composite z-score [3]	composite z-score [4]	composite z-score [5]	composite z-score [6]	composite z-score (Sam68 (KHDRBS1))	composite z-score [7]	composite z-score [8]	composite z-score [9]	composite z-score [10]	composite z-score [11]	composite z-score [12]	composite z-score [13]	composite z-score [14]	z-score [15]	composite z-score (Lefty1)	composite z-score [16]	z-score [17]
CC(CCN1CCCCc2nc(C)c(C)cc21)=NO[C@H](C)c1cn([C@@H]2COC[C@H]2O)nn1	0.43	-1.61 (inactive)	0.156	0.0097	0.616	0.298	0.0986	1.2	1.49	0.685	0.968	0.12	0.422	0.41	1.26	1.33	-0.624	1.38	-0.0522	1.05 (inactive)
COc1ccc(O[C@H]2C=C[C@@H](c3ccccc3)O[C@@H]2CON=C2c3cc(OC)ccc3O[C@H](c3cccc(OC)c3)[C@H]2O)cc1	0.322	-0.222 (inactive)	-0.122	-0.255	0.417	0.567	1.15	0.164	0.171	-0.996	-0.622	0.463	0.121	-0.413	0.618	1.63	0.0904	1.1	0.701	1.16 (inactive)
COC(=O)[C@@H]1CC[C@H](C)[C@@H](c2ccc(C)cc2)N1C(=O)c1ccc(C=NOC[C@@H](O)[C@H]2O[C@@H]3OC(C)(C)O[C@@H]3[C@H]2O)cc1	0.333	-0.187 (inactive)	-0.0014	-0.128	0.368	0.424	0.228	1.02	0.402	0.736	0.266	1.03	0.158	0.953	0.49	0.63	-1.78	0.367	0.506	-0.297 (inactive)
CCN1C(C)=C(C(=O)OC)[C@@H](c2ccccc2)N2C(=O)[C@](O)(C(=O)OC)CC(C(C)=O)=C12	-0.428	-0.686 (inactive)	-0.15	-0.207	-0.174	-0.0478	-0.152	-0.37	0.285	0.29	-1.01	0.127	0.0644	0.123	0.398	0.0171	1.07	0.638	0.278	-0.695 (inactive)
CO[C@@H]1COC(=O)[C@H](CCSC)NC(=O)CC=C[C@@H](C)COC(=O)[C@@H]2CCCN2C(=O)CC=C[C@H]1C	-1.43	0.605 (inactive)	0.0306	-0.199	-0.291	-0.462	-0.328	0.34	0.946	-0.353	0.0289	0.258	-0.702	-1.13	0.779	0.889	0.215	1.15	-1.37	-0.0167 (inactive)
COC(=O)[C@@H]1CC[C@H](C)[C@@H](c2ccc(C)cc2)N1C(=O)c1ccc(C=NO[C@@H](C)c2cc(-c3c(C)cc(C)cc3C)no2)cc1	0.432	-0.136 (inactive)	-0.004	-0.126	0.154	-0.0142	-0.207	1.2	0.306	0.894	-0.637	0.706	0.137	0.602	0.365	0.553	1.65	0.677	0.0859	0.195 (inactive)
COC(=O)CC=C[C@@H](C)[C@@H](C=NOC(C)CN1CCCCc2nc(C)c(C)cc21)OC (stereo not given in full)	0.276	-0.472 (inactive)	0.227	-0.0439	0.301	0.043	-0.0856	1.28	1.29	0.235	1.4	0.981	0.847	0	1.14	0.368	0.855	1.24	0.259	-0.183 (inactive)
CC(CCN1CCCc2nc(C)c(C)cc21)=NOC[C@@H](C)[C@H](OCc1ccccc1)C(C)C	-0.453	0.081 (inactive)	-0.0918	-0.0878	-0.358	0.816	-0.432	-0.818	-0.621	-0.691	2.52	-0.703	-0.0748	-0.9	-0.516	-0.165	1.37	0.241	-0.606	-1.14 (inactive)
CON(C)C(=O)c1nnc2c(n1)[nH]c1ccccc12	0.795	0.0617 (inactive)	-0.0765	-0.167	0.464	0.128	1.02	0.129	0.493	0.293	0.459	0.607	0.137	0.471	0.545	0.635	-0.448	0.596	0.816	-2.33 (inactive)
OC[C@H]1O[C@H](C#Cc2ccccc2)C=C[C@@H]1O	0.475	0.131 (inactive)	-0.0647	-0.101	-0.0795	0.171	-0.647	0.0701	0.622	0.341	-0.0558	0.202	0.0213	0.624	0.634	0.147	0.462	0.409	0.189	-1.47 (inactive)
C[C@@H](c1ccccc1)N1C(=O)[C@H]2[C@H]3[C@H](O)[C@H](O)CC(=NOC[C@@H](O)COCc4ccco4)[C@H]3CC[C@H]2C1=O	-0.0559	-0.0004 (inactive)	0.106	-0.189	-0.578	-0.795	0.565	-0.382	1.51	-0.832	0.0749	-1.09	-0.546	0.658	1.1	1.36	-0.882	1.05	0.0723	0.997 (inactive)
COC(=O)[C@H](C)NC(=O)CCC1CC(OC(=O)NCc2cccc3ccccc23)CC2(CCCC(COC(=O)NCc3ccccc3)O2)O1 (stereo not given in full)	-0.0725	0.142 (inactive)	0.062	-0.104	0.288	0.763	-0.206	1.26	0.7	0.984	0.432	0.976	0.388	0.893	0.729	0.846	-0.139	1.17	0.22	1.09 (inactive)
C[C@@H](c1ccccc1)N1C(=O)[C@H]2[C@H]3[C@H](O)[C@H](O)CC(=NNC(=O)OCc4ccccc4)[C@@H]3CC[C@H]2C1=O	0.517	0.581 (inactive)	-0.0647	-0.148	-0.191	-0.231	-0.723	0.723	1.45	-0.569	-0.23	-1.01	0.37	-0.864	1.43	1.66	-0.383	1.39	-0.212	0.574 (inactive)
COC(=O)[C@H](C)NC(=O)CCC1CC(OC(=O)NCc2ccc3c(c2)OCO3)CC2(CCCC(COC(=O)NCCC(C)C)O2)O1 (stereo not given in full)	0.492	-0.436 (inactive)	0.0488	-0.114	0.226	0.891	-0.308	1.31	0.0784	0.0667	0.363	0.63	0.73	0.87	0.831	0.531	-0.822	1.25	0.0551	0.977 (inactive)

Reference: PubChem BioAssay
